{"source": "PubChem BioAssay", "note": "Unmarked numbers belong to inactive results. How the calls were made is not given here.", "data": [{"system": "Aerobactin synthetase IucA (Klebsiella pneumoniae hvKP1)", "assay": "IucA enzyme inhibition, primary screen, biochemical, Spectrum library (AID 1346200);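 further: 100% = wells without compound and 0% = wells lacking enzyme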", "conditions": "malachite green pyrophosphate, A620, at 8 µM, hits give low values", "units": {"activity remaining": "%"}, "values": [{"smiles": "CC(C)(C)NCC(O)COc1cccc2c1C[C@H](O)[C@H](O)C2", "note": "(stereo not given in full)", "activity remaining": 103}, {"smiles": "Cc1ccc(-c2cc(C(F)(F)F)nn2-c2ccc(S(N)(=O)=O)cc2)cc1", "activity remaining": 95}, {"smiles": "CN(C)CC[C@H](c1ccc(Cl)cc1)c1ccccn1", "activity remaining": 90.6}, {"smiles": "CN1CCOC(c2ccccc2)c2ccccc2C1", "note": "(stereo not given)", "activity remaining": 110}, {"smiles": "COc1ccc(-c2cc(=O)c3cc(OC)ccc3o2)cc1", "activity remaining": 95.7}]}]}
